# Measurements as given in PMC11006913.
# Substitutions are numbered along the chain they refer to.
# Key:
# Assay in all cases: PBM; 200 nM protein, PBS
# Details in all cases: dsDNA, one strand shown
# [1] = molecular target: SHOX (Homo sapiens, UniProt O15266 103-189)
# [2] = molecular target: MSX2 (Homo sapiens, UniProt P35548 130-214, R199I)
# [3] = molecular target: SHOX (Homo sapiens, UniProt O15266 103-189, R173C)
# [4] = molecular target: MSX2 (Homo sapiens, UniProt P35548 130-214)
# [5] = molecular target: MSX2 (Homo sapiens, UniProt P35548 130-214, F161Y)
# [6] = molecular target: T1, PAX4 (Homo sapiens, UniProt O43316 9-242, R200K)
# T1 sequence: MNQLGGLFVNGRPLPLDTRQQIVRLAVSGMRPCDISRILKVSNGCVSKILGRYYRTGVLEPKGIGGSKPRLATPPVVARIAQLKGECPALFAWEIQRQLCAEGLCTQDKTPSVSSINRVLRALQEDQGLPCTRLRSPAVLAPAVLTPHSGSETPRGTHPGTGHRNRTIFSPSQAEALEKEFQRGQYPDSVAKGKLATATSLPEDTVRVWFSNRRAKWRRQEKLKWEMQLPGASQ
# [7] = molecular target: T2, PAX4 (Homo sapiens, UniProt O43316 9-242)
# T2 sequence: T1 sequence with K192R
# [8] = molecular target: ALX1 (Homo sapiens, UniProt Q15699 118-204, L144V)
# [9] = molecular target: T3, PAX4 (Homo sapiens, UniProt O43316 9-242, R200Q)
# T3 sequence: T1 sequence with K192Q
# [10] = molecular target: ALX1 (Homo sapiens, UniProt Q15699 118-204, L144R)
# [11] = molecular target: T4, PAX4 (Homo sapiens, UniProt O43316 9-242, F177V)
# T4 sequence: T1 sequence with F169V, K192R
# [12] = molecular target: T5, PAX4 (Homo sapiens, UniProt O43316 9-242, F177Y)
# T5 sequence: T1 sequence with F169Y, K192R
# [13] = molecular target: T6, PAX4 (Homo sapiens, UniProt O43316 9-242, R227W)
# T6 sequence: T1 sequence with K192R, R219W
# [14] = molecular target: ALX1 (Homo sapiens, UniProt Q15699 118-204)
# [15] = molecular target: HOXA2 (Homo sapiens, UniProt O43364 129-215, R185T)
# [16] = molecular target: ALX3 (Homo sapiens, UniProt O95076 139-225, N203Q)
# [17] = molecular target: HOXA2 (Homo sapiens, UniProt O43364 129-215, R185K)
# [18] = molecular target: ALX3 (Homo sapiens, UniProt O95076 139-225)
# [19] = molecular target: ALX3 (Homo sapiens, UniProt O95076 139-225, L168Q)
# [20] = molecular target: ALX3 (Homo sapiens, UniProt O95076 139-225, L168V)
# [21] = molecular target: HOXA2 (Homo sapiens, UniProt O43364 129-215, Y150S)
# [22] = molecular target: ALX3 (Homo sapiens, UniProt O95076 139-225, N203S)
# [23] = molecular target: HOXA2 (Homo sapiens, UniProt O43364 129-215)
# [24] = molecular target: HESX1 (Homo sapiens, UniProt Q9UBX0 95-180, R109Q)
# [25] = molecular target: HESX1 (Homo sapiens, UniProt Q9UBX0 95-180, F115L)
# [26] = molecular target: PRRX1 (Homo sapiens, UniProt P54821 80-166, F113S)
# [27] = molecular target: PRRX1 (Homo sapiens, UniProt P54821 80-166)
# PRRX1 (Homo sapiens, UniProt P54821 80-166), sequence (P54821 80-166): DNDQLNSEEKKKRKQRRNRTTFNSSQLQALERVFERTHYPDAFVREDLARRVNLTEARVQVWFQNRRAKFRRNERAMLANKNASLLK
# SHOX (Homo sapiens, UniProt O15266 103-189), sequence (O15266 103-189): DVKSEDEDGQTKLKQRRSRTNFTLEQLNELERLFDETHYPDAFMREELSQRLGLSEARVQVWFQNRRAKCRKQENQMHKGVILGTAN
# SHOX (Homo sapiens, UniProt O15266 103-189, R173C), sequence (O15266 103-189 R173C): as the sequence (O15266 103-189) above, with R71C counted along it
# ALX3 (Homo sapiens, UniProt O95076 139-225), sequence (O95076 139-225): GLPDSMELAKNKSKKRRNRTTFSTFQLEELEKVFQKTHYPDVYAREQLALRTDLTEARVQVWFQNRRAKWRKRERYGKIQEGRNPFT
# MSX2 (Homo sapiens, UniProt P35548 130-214, R199I), sequence (P35548 130-214 R199I): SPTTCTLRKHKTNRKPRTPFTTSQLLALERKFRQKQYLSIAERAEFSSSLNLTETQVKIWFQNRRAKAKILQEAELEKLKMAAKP
# MSX2 (Homo sapiens, UniProt P35548 130-214, F161Y), sequence (P35548 130-214 F161Y): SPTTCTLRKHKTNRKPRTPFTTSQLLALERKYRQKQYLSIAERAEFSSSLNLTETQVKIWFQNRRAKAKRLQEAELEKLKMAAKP
# MSX2 (Homo sapiens, UniProt P35548 130-214), sequence (P35548 130-214): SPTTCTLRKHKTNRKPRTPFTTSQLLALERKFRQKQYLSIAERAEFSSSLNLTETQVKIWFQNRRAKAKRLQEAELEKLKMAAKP
# ALX1 (Homo sapiens, UniProt Q15699 118-204, L144V), sequence (Q15699 118-204 L144V): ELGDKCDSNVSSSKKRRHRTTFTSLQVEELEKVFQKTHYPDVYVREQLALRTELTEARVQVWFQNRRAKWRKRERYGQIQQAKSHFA
# ALX3 (Homo sapiens, UniProt O95076 139-225, N203S), sequence (O95076 139-225 N203S): as the sequence (O95076 139-225) above, with N65S counted along it
# ALX1 (Homo sapiens, UniProt Q15699 118-204, L144R), sequence (Q15699 118-204 L144R): as the sequence (Q15699 118-204 L144V) above, with V27R counted along it
# ALX1 (Homo sapiens, UniProt Q15699 118-204), sequence (Q15699 118-204): as the sequence (Q15699 118-204 L144V) above, with V27L counted along it
# ALX3 (Homo sapiens, UniProt O95076 139-225, L168V), sequence (O95076 139-225 L168V): as the sequence (O95076 139-225) above, with L30V counted along it
# ALX3 (Homo sapiens, UniProt O95076 139-225, N203Q), sequence (O95076 139-225 N203Q): as the sequence (O95076 139-225) above, with N65Q counted along it
# HOXA2 (Homo sapiens, UniProt O43364 129-215), sequence (O43364 129-215): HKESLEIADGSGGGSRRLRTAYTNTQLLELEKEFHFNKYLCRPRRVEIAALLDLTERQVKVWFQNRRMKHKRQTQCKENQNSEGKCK
# HOXA2 (Homo sapiens, UniProt O43364 129-215, Y150S), sequence (O43364 129-215 Y150S): as the sequence (O43364 129-215) above, with Y22S counted along it
# HOXA2 (Homo sapiens, UniProt O43364 129-215, R185K), sequence (O43364 129-215 R185K): as the sequence (O43364 129-215) above, with R57K counted along it
# HOXA2 (Homo sapiens, UniProt O43364 129-215, R185T), sequence (O43364 129-215 R185T): as the sequence (O43364 129-215) above, with R57T counted along it
# HESX1 (Homo sapiens, UniProt Q9UBX0 95-180, F115L), sequence (Q9UBX0 95-180 F115L): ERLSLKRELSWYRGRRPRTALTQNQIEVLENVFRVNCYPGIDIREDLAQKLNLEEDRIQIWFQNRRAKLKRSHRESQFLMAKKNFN
# PRRX1 (Homo sapiens, UniProt P54821 80-166, F113S), sequence (P54821 80-166 F113S): as the sequence (P54821 80-166) above, with F34S counted along it
# HESX1 (Homo sapiens, UniProt Q9UBX0 95-180, R109Q), sequence (Q9UBX0 95-180 R109Q): as the sequence (Q9UBX0 95-180 F115L) above, with R15Q, L21F counted along it
# ALX3 (Homo sapiens, UniProt O95076 139-225, L168Q), sequence (O95076 139-225 L168Q): as the sequence (O95076 139-225) above, with L30Q counted along it
sequence,measurement,setting,value
GCCTTGCC,binding signal,[1],"7.17 upbm affinity estimate (log intensity, higher = more binding, comparable within an allelic series)"
same,binding signal,[2],"9.62 upbm affinity estimate (log intensity, higher = more binding, comparable within an allelic series)"
same,binding signal,[3],"7.18 upbm affinity estimate (log intensity, higher = more binding, comparable within an allelic series)"
same,binding signal,[4],"9.57 upbm affinity estimate (log intensity, higher = more binding, comparable within an allelic series)"
same,binding signal,[5],"9.57 upbm affinity estimate (log intensity, higher = more binding, comparable within an allelic series)"
CGGACAGC,binding signal,[1],"7.13 upbm affinity estimate (log intensity, higher = more binding, comparable within an allelic series)"
same,binding signal,[6],"9.47 upbm affinity estimate (log intensity, higher = more binding, comparable within an allelic series)"
same,binding signal,[7],"9.43 upbm affinity estimate (log intensity, higher = more binding, comparable within an allelic series)"
same,binding signal,[2],"9.52 upbm affinity estimate (log intensity, higher = more binding, comparable within an allelic series)"
same,binding signal,[8],"6.29 upbm affinity estimate (log intensity, higher = more binding, comparable within an allelic series)"
same,binding signal,[9],"9.47 upbm affinity estimate (log intensity, higher = more binding, comparable within an allelic series)"
same,binding signal,[3],"7.17 upbm affinity estimate (log intensity, higher = more binding, comparable within an allelic series)"
same,binding signal,[10],"6.43 upbm affinity estimate (log intensity, higher = more binding, comparable within an allelic series)"
same,binding signal,[11],"9.4 upbm affinity estimate (log intensity, higher = more binding, comparable within an allelic series)"
same,binding signal,[4],"9.55 upbm affinity estimate (log intensity, higher = more binding, comparable within an allelic series)"
same,binding signal,[12],"9.46 upbm affinity estimate (log intensity, higher = more binding, comparable within an allelic series)"
same,binding signal,[5],"9.53 upbm affinity estimate (log intensity, higher = more binding, comparable within an allelic series)"
same,binding signal,[13],"9.46 upbm affinity estimate (log intensity, higher = more binding, comparable within an allelic series)"
same,binding signal,[14],"6.5 upbm affinity estimate (log intensity, higher = more binding, comparable within an allelic series)"
CGCCGGCG,binding signal,[1],"7.07 upbm affinity estimate (log intensity, higher = more binding, comparable within an allelic series)"
same,binding signal,[15],"7.18 upbm affinity estimate (log intensity, higher = more binding, comparable within an allelic series)"
same,binding signal,[16],"7.92 upbm affinity estimate (log intensity, higher = more binding, comparable within an allelic series)"
same,binding signal,[3],"7.15 upbm affinity estimate (log intensity, higher = more binding, comparable within an allelic series)"
same,binding signal,[17],"10.2 upbm affinity estimate (log intensity, higher = more binding, comparable within an allelic series)"
same,binding signal,[18],"7.79 upbm affinity estimate (log intensity, higher = more binding, comparable within an allelic series)"
same,binding signal,[19],"7.73 upbm affinity estimate (log intensity, higher = more binding, comparable within an allelic series)"
same,binding signal,[20],"7.68 upbm affinity estimate (log intensity, higher = more binding, comparable within an allelic series)"
same,binding signal,[21],"10.3 upbm affinity estimate (log intensity, higher = more binding, comparable within an allelic series)"
same,binding signal,[22],"8.03 upbm affinity estimate (log intensity, higher = more binding, comparable within an allelic series)"
same,binding signal,[23],"7.22 upbm affinity estimate (log intensity, higher = more binding, comparable within an allelic series)"
AATTAGAC,binding signal,[1],"11.4 upbm affinity estimate (log intensity, higher = more binding, comparable within an allelic series)"
same,binding signal,[6],"11.7 upbm affinity estimate (log intensity, higher = more binding, comparable within an allelic series)"
same,binding signal,[7],"12.2 upbm affinity estimate (log intensity, higher = more binding, comparable within an allelic series)"
same,binding signal,[9],"12 upbm affinity estimate (log intensity, higher = more binding, comparable within an allelic series)"
same,binding signal,[3],"9.23 upbm affinity estimate (log intensity, higher = more binding, comparable within an allelic series)"
same,binding signal,[11],"10.6 upbm affinity estimate (log intensity, higher = more binding, comparable within an allelic series)"
same,binding signal,[12],"11 upbm affinity estimate (log intensity, higher = more binding, comparable within an allelic series)"
same,binding signal,[24],"8.68 upbm affinity estimate (log intensity, higher = more binding, comparable within an allelic series)"
same,binding signal,[25],"7.81 upbm affinity estimate (log intensity, higher = more binding, comparable within an allelic series)"
same,binding signal,[13],"11 upbm affinity estimate (log intensity, higher = more binding, comparable within an allelic series)"
AATAATAC,binding signal,[1],"9.32 upbm affinity estimate (log intensity, higher = more binding, comparable within an allelic series)"
same,binding signal,[26],"10.6 upbm affinity estimate (log intensity, higher = more binding, comparable within an allelic series)"
same,binding signal,[18],"10.3 upbm affinity estimate (log intensity, higher = more binding, comparable within an allelic series)"
same,binding signal,[27],"12.3 upbm affinity estimate (log intensity, higher = more binding, comparable within an allelic series)"
